From PubChem BioAssay AID1159580 (chemical genetic matrix, 2015)
Hit rate of the full screen: of about 5,500 compounds, about 2,000 (36%) were called active. Another 18% or so got no clear call; they are omitted. This is one part of the list. Values without a mark were called inactive. No stated cut-off is given here; in the data, active means normalized growth mostly below about 0.91 (no sharp cut-off); inconclusive means no clear call, values can overlap the other calls; inactive means mostly above about 0.92.

Test: chemical genetic growth profiling, strain panel (AID 1159580);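 further: tested at 20 µM; growth read once vehicle control cultures reached saturation at 30 °C; 1 = growth at the plate median or of vehicle wells; lower values mean less growth of the strain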
Conditions: growth OD

## CN(Cc1cc(Br)cc(Br)c1N)C1CCCCC1
S. cerevisiae deletion strains, locus YKL009W, strain mrt4, hits give low values
  normalized growth: 1.01
S. cerevisiae deletion strains, locus YKL068W, hits give low values
  normalized growth: 1.01
S. cerevisiae deletion strains, locus YKL085W, strain MDH1 (second series), hits give low values
  normalized growth: 1.01
S. cerevisiae deletion strains, locus YKL085W, strain MDH1, hits give low values
  normalized growth: 1.01
S. cerevisiae deletion strains, locus YKL160W, strain elf1, hits give low values
  normalized growth: 1
S. cerevisiae deletion strains, locus YKL190W, strain CNB1, hits give low values
  normalized growth: 1.02
S. cerevisiae deletion strains, locus YKR001C, strain vps1, hits give low values
  normalized growth: 0.994
S. cerevisiae deletion strains, locus YKR026C, strain gcn3, hits give low values
  normalized growth: 1.04
S. cerevisiae deletion strains, locus YKR091W, strain srl3, hits give low values
  normalized growth: 1.03
S. cerevisiae deletion strains, locus YLL001W, strain dnm1, hits give low values
  normalized growth: 1.03
S. cerevisiae deletion strains, locus YLL026W, hits give low values
  normalized growth: 1.03
S. cerevisiae deletion strains, locus YLL041C, strain sdh2, hits give low values
  normalized growth: 1.05
S. cerevisiae deletion strains, locus YLR027C, strain aat2, hits give low values
  normalized growth: 1.01
S. cerevisiae deletion strains, locus YLR039C, strain RIC1, hits give low values
  normalized growth: 1.08
S. cerevisiae deletion strains, locus YLR058C, strain SHM2, hits give low values
  normalized growth: 1.01
S. cerevisiae deletion strains, locus YLR102C, strain apc9, hits give low values
  normalized growth: 1.02
S. cerevisiae deletion strains, locus YLR113W, strain HOG1, hits give low values
  normalized growth: 0.947
S. cerevisiae deletion strains, locus YLR221C, strain rsa3, hits give low values
  normalized growth: 0.997
S. cerevisiae deletion strains, locus YLR258W, strain gsy2, hits give low values
  normalized growth: 1.03
S. cerevisiae deletion strains, locus YLR262C, strain YPT6 (second series), hits give low values
  normalized growth: 0.982
S. cerevisiae deletion strains, locus YLR262C, strain YPT6, hits give low values
  normalized growth: 1.08
S. cerevisiae deletion strains, locus YLR268W, strain sec22, hits give low values
  normalized growth: 1.01
S. cerevisiae deletion strains, locus YLR320W, strain mms22, hits give low values
  normalized growth: 0.984
S. cerevisiae deletion strains, locus YLR330W, strain CHS5, hits give low values
  normalized growth: 1.02
S. cerevisiae deletion strains, locus YLR342W, strain FKS1 (second series), hits give low values
  normalized growth: 1
S. cerevisiae deletion strains, locus YLR342W, strain FKS1, hits give low values
  normalized growth: 1.02
S. cerevisiae deletion strains, locus YLR357W, strain rsc2, hits give low values
  normalized growth: 1.06
S. cerevisiae deletion strains, locus YLR370C, strain arc18, hits give low values
  normalized growth: 1.04
S. cerevisiae deletion strains, locus YLR371W, strain rom2, hits give low values
  normalized growth: 1.02
S. cerevisiae deletion strains, locus YLR384C, strain iki3, hits give low values
  normalized growth: 1.04
S. cerevisiae deletion strains, locus YLR418C, strain cdc73, hits give low values
  normalized growth: 1.02
S. cerevisiae deletion strains, locus YML016C, strain PPZ1, hits give low values
  normalized growth: 1.01
S. cerevisiae deletion strains, locus YML032C, strain rad52, hits give low values
  normalized growth: 0.986
S. cerevisiae deletion strains, locus YML120C, strain ndi1, hits give low values
  normalized growth: 1.04
S. cerevisiae deletion strains, locus YML124C, strain tub3, hits give low values
  normalized growth: 1.03
S. cerevisiae deletion strains, locus YMR058W, strain fet3, hits give low values
  normalized growth: 0.995
S. cerevisiae deletion strains, locus YMR078C, strain ctf18, hits give low values
  normalized growth: 1.04
S. cerevisiae deletion strains, locus YMR125W, strain sto1, hits give low values
  normalized growth: 1.06
S. cerevisiae deletion strains, locus YMR129W, hits give low values
  normalized growth: 1.04
S. cerevisiae deletion strains, locus YMR205C, strain PFK2, hits give low values
  normalized growth: 1.04
S. cerevisiae deletion strains, locus YMR223W, strain ubp8, hits give low values
  normalized growth: 1
S. cerevisiae deletion strains, locus YMR231W, strain pep5, hits give low values
  normalized growth: 1.04
S. cerevisiae deletion strains, locus YMR307W, strain GAS1, hits give low values
  normalized growth: 1.17
S. cerevisiae deletion strains, locus YNL067W, strain RPL9B, hits give low values
  normalized growth: 0.966
S. cerevisiae deletion strains, locus YNL071W, strain lat1, hits give low values
  normalized growth: 1.04
S. cerevisiae deletion strains, locus YNL183C, strain NPR1, hits give low values
  normalized growth: 0.838
S. cerevisiae deletion strains, locus YNL209W, strain ssb2, hits give low values
  normalized growth: 1.03
S. cerevisiae deletion strains, locus YNL233W, strain BNI4, hits give low values
  normalized growth: 1.01
S. cerevisiae deletion strains, locus YNL248C, strain rpa49, hits give low values
  normalized growth: 1.04
S. cerevisiae deletion strains, locus YNL250W, strain rad50, hits give low values
  normalized growth: 1.05
S. cerevisiae deletion strains, locus YNL271C, strain bni1, hits give low values
  normalized growth: 1.02
S. cerevisiae deletion strains, locus YNL298W, strain CLA4, hits give low values
  normalized growth: 1.03
S. cerevisiae deletion strains, locus YNL307C, strain MCK1, hits give low values
  normalized growth: 1.01
S. cerevisiae deletion strains, locus YNL322C, strain KRE1 (second series), hits give low values
  normalized growth: 1.06
S. cerevisiae deletion strains, locus YNL322C, strain KRE1, hits give low values
  normalized growth: 1.02
S. cerevisiae deletion strains, locus YNR049C, strain mso1, hits give low values
  normalized growth: 1.02
S. cerevisiae deletion strains, locus YNR052C, strain pop2, hits give low values
  normalized growth: 1.01
S. cerevisiae deletion strains, locus YOL006C, strain TOP1, hits give low values
  normalized growth: 0.804
S. cerevisiae deletion strains, locus YOL012C, strain htz1
  normalized growth: 2.06
S. cerevisiae deletion strains, locus YOL147C, strain pex11, hits give low values
  normalized growth: 1.03
S. cerevisiae deletion strains, locus YOR001W, strain rrp6, hits give low values
  normalized growth: 1.01
S. cerevisiae deletion strains, locus YOR061W, strain CKA2, hits give low values
  normalized growth: 1.01
S. cerevisiae deletion strains, locus YOR069W, strain VPS5, hits give low values
  normalized growth: 1.02
S. cerevisiae deletion strains, locus YOR070C, strain gyp1, hits give low values
  normalized growth: 1.03
S. cerevisiae deletion strains, locus YOR080W, strain dia2, hits give low values
  normalized growth: 1.07
S. cerevisiae deletion strains, locus YOR083W, strain WHI5, hits give low values
  normalized growth: 0.988
S. cerevisiae deletion strains, locus YOR106W, strain vam3, hits give low values
  normalized growth: 1.01
S. cerevisiae deletion strains, locus YOR136W, strain idh2, hits give low values
  normalized growth: 1.01
S. cerevisiae deletion strains, locus YOR144C, strain elg1, hits give low values
  normalized growth: 1.02
S. cerevisiae deletion strains, locus YOR184W, strain ser1, hits give low values
  normalized growth: 0.935
S. cerevisiae deletion strains, locus YOR231W, strain MKK1, hits give low values
  normalized growth: 0.841 (active)
S. cerevisiae deletion strains, locus YOR265W, strain rbl2, hits give low values
  normalized growth: 1.05
S. cerevisiae deletion strains, locus YOR270C, strain vph1, hits give low values
  normalized growth: 0.811
S. cerevisiae deletion strains, locus YOR290C, strain snf2, hits give low values
  normalized growth: 1
S. cerevisiae deletion strains, locus YOR316C, strain cot1, hits give low values
  normalized growth: 1.02
S. cerevisiae deletion strains, locus YPL051W, strain arl3, hits give low values
  normalized growth: 0.983
S. cerevisiae deletion strains, locus YPL078C, strain atp4, hits give low values
  normalized growth: 1.01
S. cerevisiae deletion strains, locus YPL106C, strain sse1, hits give low values
  normalized growth: 1
S. cerevisiae deletion strains, locus YPL240C, strain hsp82, hits give low values
  normalized growth: 1.02
S. cerevisiae deletion strains, locus YPL241C, strain CIN2, hits give low values
  normalized growth: 1.01
S. cerevisiae deletion strains, locus YPL256C, strain CLN2, hits give low values
  normalized growth: 0.944
S. cerevisiae deletion strains, locus YPR119W, strain clb2, hits give low values
  normalized growth: 1.01
S. cerevisiae deletion strains, locus YPR141C, strain kar3, hits give low values
  normalized growth: 1.02
S. cerevisiae deletion strains, locus YPR163C, strain tif3, hits give low values
  normalized growth: 1.03
S. cerevisiae deletion strains, locus YPR167C, strain met16, hits give low values
  normalized growth: 1.01
S. cerevisiae deletion strains, strain wtn01, hits give low values
  normalized growth: 0.995
S. cerevisiae strains, strain wild type, hits give low values
  normalized growth: 1.01
